# Results taken from PubChem BioAssay (NCATS).
# Several values for one entry are separate records, joined by “and”; a condition that tells them apart may be missing. Equal values may be shown once. Inconclusive results are not listed. Entries that show only a call come without a potency. Activity calls are given as the source filed them. Calls follow the shape of the full dose curve.
# Assay: Cytotoxicity counterscreen for inhibitors of SARS-CoV-2 cell entry (AID 1645845); also: nearly all actives have a fitted effect of over 50% in size
# Details: cell viability (SARS-CoV-2 entry assay cells); series mostly up to 57.1 µM; activity change, negative = cytotoxicity: at the top concentration
# How it was run: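 ATP-content luminescence (ATPLite 1step, 15 min RT) read after 48 h compound exposure of Expi293F cells stably expressing human ACE2; normalized to cells-only wells and media-only wells.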
Compound,outcome,"activity change, negative = cytotoxicity"
NC(=O)c1ccccc1O,inactive,
O=C(c1ccccc1)c1ccccc1,inactive,
COC(=O)N/N=C/c1c[n+]([O-])c2ccccc2[n+]1[O-],,2.13% (inactive)
Nc1ccc(C(=O)O)cc1,inactive,
CCn1nc(C(=O)O)c(=O)c2cc3c(cc21)OCO3,inactive,
CO/N=C(/C(=O)N[C@@H]1C(=O)N2C(C(=O)[O-])=C(C[n+]3ccn4ncccc43)CS[C@H]12)c1nsc(N)n1,inactive,
Cc1c(Nc2ncccc2C(=O)O)cccc1C(F)(F)F,inactive,
O=C(O)[C@@H](O)[C@H](O)[C@H](O)[C@@H](O)C(=O)O,inactive,
NC(CO)(CO)CO,,4.15% (inactive)
CCN(CC)CC#CCOC(=O)C(O)(c1ccccc1)C1CCCCC1 (stereo not drawn),,-9.13% (inactive)
NC(CS)C(=O)O (stereo not drawn),inactive,
CC1c2ccccc2CN1NC(=O)c1ccc(Cl)c(S(N)(=O)=O)c1 (stereo not drawn),,4.94% (inactive)
O=C(O)COc1nn(Cc2ccccc2)c2ccccc12,,0.99% (inactive)
NC(N)=Nc1nc(CSCC/C(N)=N/S(N)(=O)=O)cs1,,3.41% (inactive)
Cc1oc(=O)oc1COC(=O)[C@@H]1N2C(=O)[C@@H](NC(=O)[C@H](N)c3ccccc3)[C@H]2SC1(C)C,inactive,

# Assay: Primary qHTS to identify inhibitors of SARS-CoV-2 cell entry (AID 1645846); also: nearly all actives have a fitted effect of over 45% in size
# Details: SARS-CoV-2 pseudovirus cell entry assay, luminescence; activity change, negative = inhibition: at 57.1 µM (top of the series) unless noted; series mostly up to 57.1 µM
# How it was run: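 Inhibition of spike-mediated entry was scored in human ACE2-transfected Expi293F cells. Particles were MLV-pseudotyped with Wuhan-Hu-1 S carrying a 19-aa C-terminal deletion; signal was luciferase after two days, scaled between spike PP and fusion-protein-free PP.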
Compound,outcome,"activity change, negative = inhibition",Potency
c1ccc(-c2nc[nH]c2-c2ccccc2)cc1,inactive,,
Cn1c(=O)c2[nH]cnc2n(C)c1=O,,-18.5% and -12.1%,
NS(=O)(=O)c1ccc(Cl)c(S(N)(=O)=O)c1,inactive,,
c1ccc2sc(SSc3nc4ccccc4s3)nc2c1,inactive [at 27.1 µM],,
COc1c2occc2cc2ccc(=O)oc12,,,inactive
COc1ccc2cc([C@H](C)C(=O)O)ccc2c1,,,inactive
CC(C)(Oc1ccc(Cl)cc1)C(=O)OCCCOC(=O)C(C)(C)Oc1ccc(Cl)cc1,,-28.5%,
CN1C(=O)OC(C)(C)C1=O,inactive,,
OCCc1ccccc1,inactive,,
O=C(O)CCCCCCCC(=O)O,inactive,,
CCCCCCCCCCC[C@@H](C[C@@H]1OC(=O)[C@H]1CCCCCC)OC(=O)[C@H](CC(C)C)NC=O,,0.353%,
Nc1nc(=O)n([C@@H]2CS[C@H](CO)O2)cc1F,,-20.7%,
NC(N)=NS(=O)(=O)c1ccc(N)cc1,inactive,,
O=c1cc(O)c(Cl)c[nH]1,inactive,,
Clc1cccc(Cl)c1NC1=NCCN1,inactive,,
Cc1cc(O)cc2c1O[C@](C)(CCC[C@H](C)CCC[C@H](C)CCCC(C)C)CC2,inactive,,
CC(=O)OCC[N+](C)(C)C,,3.83%,
CCO/C([O-])=N/c1c[n+](N2CCOCC2)no1,inactive,,
NCCNCCNCCNCCN,,4.56% [at 11.3 µM],

Compound,outcome,"activity change, negative = inhibition",Potency
CC(=O)Nc1c(I)cc(I)c(C(=O)O)c1I,inactive,,
NC(=O)c1cc[n+](CC2=C(C(=O)[O-])N3C(=O)[C@@H](NC(=O)Cc4cccs4)[C@H]3SC2)cc1,inactive,,
Cc1cc(O)cc(C)c1Cl,inactive,,
CCOC(=O)c1ccc(OCCN2C[C@H](O)[C@@H](O)[C@H](O)[C@H]2CO)cc1,,0.637%,
NC(=O)c1ccccc1O,,1.57%,
O=C(c1ccccc1)c1ccccc1,inactive,,
COC(=O)N/N=C/c1c[n+]([O-])c2ccccc2[n+]1[O-],inactive,,
Nc1ccc(C(=O)O)cc1,inactive,,
CCn1nc(C(=O)O)c(=O)c2cc3c(cc21)OCO3,inactive,,
CO/N=C(/C(=O)N[C@@H]1C(=O)N2C(C(=O)[O-])=C(C[n+]3ccn4ncccc43)CS[C@H]12)c1nsc(N)n1,inactive,,
Cc1c(Nc2ncccc2C(=O)O)cccc1C(F)(F)F,inactive,,
O=C(O)[C@@H](O)[C@H](O)[C@H](O)[C@@H](O)C(=O)O,,-0.518%,
NC(CO)(CO)CO,inactive,,
CCN(CC)CC#CCOC(=O)C(O)(c1ccccc1)C1CCCCC1 (stereo not drawn),,-28.2%,
NC(CS)C(=O)O (stereo not drawn),,-4.89%,
CC1c2ccccc2CN1NC(=O)c1ccc(Cl)c(S(N)(=O)=O)c1 (stereo not drawn),,-22.6%,
O=C(O)COc1nn(Cc2ccccc2)c2ccccc12,inactive,,
NC(N)=Nc1nc(CSCC/C(N)=N/S(N)(=O)=O)cs1,inactive,,
Cc1oc(=O)oc1COC(=O)[C@@H]1N2C(=O)[C@@H](NC(=O)[C@H](N)c3ccccc3)[C@H]2SC1(C)C,inactive,,
